# Screening results from PubChem BioAssay.
# Rows were chosen to be rich in hits. Some 2.3% of all compounds tested hit in one or more screens of this group.
# GLS inh – qHTS for Inhibitors of Glutaminase (GLS); Glutaminase kidney isoform, mitochondrial (Homo sapiens), O94925; GLS enzymatic activity, qHTS titration; Potency, µM (doses to about 45.5 µM), inactives show at the top dose activity change, negative = inhibition, hits mostly inhibitors; hit rate 0.21% among 410,000; note: % is set by controls: 0 for no effect and ±100 for the full control effect
#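 Glutamate formation by hKGA was monitored fluorometrically using coupled glutamate oxidase, HRP and Amplex Red. Substrate was added as 1 mM L-glutamine solution; incubation was 30 min at RT after an initial read.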
# PTHR1 ag – qHTS for PTHR1 Agonists: Primary Screen | Parathyroid hormone/parathyroid hormone-related peptide receptor (Homo sapiens), Q03431 | HEK293 GP2 PTHR1 cells, GloSensor cAMP luminescence, 1 h | Potency, µM (titrated, usually from 115 µM), inactives show top-dose activation, actives largely listed as activators | hit rate 0.075% among 410,000 | AID 743266, 2014; note: nearly all actives have a fitted effect of over 55% in size
#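 HEK-293-derived GP2 cells expressing PTHR1 and a GloSensor cAMP reporter, 3,000/well, plated overnight, given luciferin plus IBMX (each 0.5 mM as added) for 1 h at 37 °C, then compound for 1 h at 37 °C. Luminescence was read after 15 min at room temperature.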
# Glioma ERSR ind – qHTS for Inducers of the Endoplasmic Reticulum Stress Response (ERSR) in Human Glioma: qHTS. U87-MG GRP78 promoter luciferase reporter, 16 h. Potency, µM, without a hit: at the highest dose activation, hits mostly activators. hit rate 0.02% among 420,000. AID 602332, 2012; note: series mostly up to about 76 µM; % of control where 0% means no effect; nearly all actives have a fitted effect of over 35% in size
#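 ERSR induction read as luciferase luminescence (Bright-Glo, 10 min at room temperature) in stably transfected human U87-MG glioma cells exposed to compounds for 16 h, using GRP78 as sensor.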
# GLP-1R inv ag – qHTS of GLP-1 Receptor Inverse Agonists (Inhibition Mode). HEK293 GLP-1R CRE-luciferase, luminescence, 24 h; GLP-1R form is constitutively active. Potency, µM (series often up to 38.3 µM), without a hit: top-dose activity change, negative = inhibition, actives largely listed as inhibitors. hit rate 1.6% among 410,000. AID 624417, 2012; note: % is set by controls: 0 for no effect and ±100 for the full control effect; nearly all actives have a fitted effect of over 55% in size
#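 Assay principle: reduced luminescence from a cAMP-responsive reporter in HEK293 cells co-expressing a constitutively active GLP-1R. Conditions: 24 hr compound incubation, 37 deg C, 5% CO2.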
# GLP-1R agonist – qHTS of GLP-1 Receptor Agonists; HEK293 GLP-1R CRE-luciferase, luminescence, 4-6 h; cells express a hypersensitive GLP-1R form; Glucagon-like peptide 1 receptor (Homo sapiens), P43220; AID 624172, 2012; Potency, µM (highest dose often 45.6 µM), inactives show at the highest dose activation, hits mostly activators; hit rate 0.007% among 380,000; note: % of control where 0% means no effect
# 12-LOX inh – Primary qHTS assay for inhibitors of human arachidonate 12S-lipoxygenase (ALOX12): Round 2 | Polyunsaturated fatty acid lipoxygenase ALOX12 (Homo sapiens), P18054 | purified 12hLO, xylenol orange hydroperoxide absorbance | Potency, µM (series often up to 108 µM), without a hit: top-dose activity change, negative = inhibition, usual class: inhibitors | hit rate 1.1% among 580,000 | AID 1671190, 2021; note: % is set by controls: 0 for no effect and ±100 for the full control effect
# Target sequence (P18054 whole entry, looked up): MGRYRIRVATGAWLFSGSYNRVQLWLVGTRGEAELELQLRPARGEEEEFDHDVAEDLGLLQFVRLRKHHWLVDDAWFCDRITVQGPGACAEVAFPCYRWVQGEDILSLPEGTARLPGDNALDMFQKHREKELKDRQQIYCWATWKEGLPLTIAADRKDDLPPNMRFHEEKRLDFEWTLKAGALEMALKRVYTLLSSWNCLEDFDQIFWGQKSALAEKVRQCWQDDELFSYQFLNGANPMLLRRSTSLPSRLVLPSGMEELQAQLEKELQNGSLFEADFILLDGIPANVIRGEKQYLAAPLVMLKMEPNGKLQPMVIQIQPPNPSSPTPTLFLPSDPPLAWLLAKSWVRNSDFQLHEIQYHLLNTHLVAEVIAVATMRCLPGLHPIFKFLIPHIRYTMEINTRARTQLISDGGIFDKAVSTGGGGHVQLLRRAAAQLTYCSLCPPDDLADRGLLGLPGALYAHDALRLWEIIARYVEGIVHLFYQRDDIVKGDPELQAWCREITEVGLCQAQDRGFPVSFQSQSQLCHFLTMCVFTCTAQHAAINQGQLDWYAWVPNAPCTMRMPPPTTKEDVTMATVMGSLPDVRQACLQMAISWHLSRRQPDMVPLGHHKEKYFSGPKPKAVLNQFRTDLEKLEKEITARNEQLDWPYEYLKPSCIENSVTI
#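 Purified human 12hLO at 150 nM in 25 mM Hepes, 0.01% Triton X-100, pH 7.0, preincubated 15 min at room temperature with compound. Reaction started with 40 uM arachidonic acid, 30 min at room temperature. Hydroperoxide measured by Fe-xylenol orange, 573/405 nm absorbance ratio.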
# Numbers without * were called inactive; i = inactive; ? = inconclusive; nt = no result shown; [ ] = dose if it differs, or a comment. Calls come from the whole dose curve; as a rule, active = well fitted curve in the direction sought with a large enough effect; inconclusive = small, poorly fitted or top-dose-only effect, or another doubt; inactive = no such curve, though single readings can be large; an effect the other way counts as inactive or inconclusive. Potency is the fitted concentration of half-maximal effect.
SMILES,GLS inh,PTHR1 ag,Glioma ERSR ind,GLP-1R inv ag,GLP-1R agonist,12-LOX inh
Cc1cc(C(=O)NC(=S)Nc2cccc(NC(=O)C(C)C)c2)ccc1[N+](=O)[O-],20%,-21%,4%,0%,-15%,?
CCN1C(=O)[C@H]2[C@@H](c3ccc(-c4cccc(Cl)c4)c(OC)c3)N[C@@](Cc3ccccc3)(C(=O)OC)[C@H]2C1=O,-3%,-4%,-4%,?,-5%,-21%
CC1C(=O)C(C)C(c2ccc([N+](=O)[O-])cc2)NC1c1ccc([N+](=O)[O-])cc1 (configuration not stated),-7%,i,-2%,0%,0%,0%
C[C@H](O)[C@@H]1C(=O)N2CCc3c([nH]c4ccccc34)[C@@H]2C[C@@H]1N(C)C(=O)Nc1cc(Cl)cc(Cl)c1,6%,-31%,-4%,10µM*,-6%,-11%
CCCCCCCCCCCCOC(=O)C[N+](C)(C)C,-11%,-7%,0%,16%,5%,?
COc1ccc(-c2[nH]ncc2CN(C)CCCN2CCOCC2)cc1F,1%,i,-3%,16%,3%,1%
Cc1ccc(S(=O)(=O)N(CC(=O)NCCSCc2ccco2)c2cc(C)ccc2C)cc1,-2%,-30%,-3%,11µM*,0%,40µM*
CCN(Cc1ccc(Br)s1)C(=O)Cn1nnc(-c2ccccc2)n1,nt,nt,nt,nt,nt,-1%
Cc1cc(C(=O)Nc2sc3c(c2C#N)CCCC3)no1,-4%,-21%[57.5 µM],3%,0%,-3%,35µM*
COc1ccccc1CC(=O)Nc1cccc(C(=O)NC(C)(C)C)c1,nt,nt,nt,nt,nt,-33%
CC(C)[C@H](NC(=O)Cc1ccccc1)C(=O)O,nt,nt,nt,nt,nt,-28%
COc1ccc(Cn2c(C3CCN(C(=O)Cc4ccc(F)cc4)CC3)n[nH]c2=O)cc1,nt,nt,nt,nt,nt,22%
CCc1ccc(C2CC(=O)N3CN(c4ccccc4)CSC3=C2C#N)cc1 (configuration not stated),15%,i,-6%,-16%,-2%,?
CCOc1ccc(NC(=O)CN(C)C(=O)CCCOc2ccc(Br)cc2)cc1OCC,-2%,-3%,-2%,10µM*,8%,?
Cc1cscc(C)c1=S,12%,i,-2%,4%,-1%,18µM*
O=C(C=C(O)c1ccc(Cl)cc1)C(=O)NNC(=O)C(O)(c1ccccc1)c1ccccc1,2%,i,-2%,?,1%,14µM*
CN(Cc1ccco1)C(=O)CN1C(=O)NC(c2ccccc2)(c2ccccc2)C1=O,-11%,i,-5%,?,-1%,-19%
CCOC(=O)c1[nH]c(C)c(CCC(=O)N2CCC(C(=O)NCCN3CCCCC3C)CC2)c1C (configuration not stated),nt,nt,nt,nt,nt,-1%
O=C(CSc1ccc2c(c1)OCCO2)Nc1ncc(Cl)cc1Cl,5%,-19%[57.5 µM],-3%,0%,20%,?
Cc1ccc(C(=O)NC(=S)NNC(=O)c2ccccc2[N+](=O)[O-])cc1,-10%,-1%,-2%,-4%,-29%,32µM*
COc1ccc(OC2CCN(S(=O)(=O)c3ccc(OC)cc3)CC2)cc1,-7%,-14%,0%,10µM*,5%,13%
COC1/C=C\OC2(C)Oc3c(C)c(O)c4c(c3C2=O)C2(C=C(NC(=O)/C(C)=C\C=C/C(C)C(O)C(C)C(O)C(C)C(OC(C)=O)C1C)C4=O)OCC(=O)O2 (configuration not stated),nt,nt,nt,nt,nt,5µM*
Cc1ccc(-c2nnc(CSc3nnc(COc4ccccc4)n3-c3ccccc3)o2)cc1,5%,-23%,-2%,10µM*,3%,0%
Cc1ccc(NC(=O)c2cc(N3C(=O)C=CC3=O)ccc2N2CCOCC2)cc1Cl,-13%,i,-14%,25%,0%,13µM*
S=C(NCc1ccco1)Nc1ccc(Cl)c(Cl)c1,28%,i,4%,10µM*,0%,28µM*
SMILES,GLS inh,PTHR1 ag,Glioma ERSR ind,GLP-1R inv ag,GLP-1R agonist,12-LOX inh
CCCCC(=O)Nc1sc(C(=O)N(CC)CC)c(C)c1C(=O)OC,-16%,i,-4%,6%,14%,35µM*
CCn1c(-c2cc(Br)ccc2O)n[nH]c1=S,38%,i,-2%,2%,0%,45µM*
O=C(c1ccccc1)N1N=C(c2cccs2)CC1c1ccccc1O (configuration not stated),19%,i,3%,8.9µM*,-2%,39%
Cc1[nH]c2ccccc2c1/C=C(\C#N)C(=O)NC(C)c1ccccc1 (configuration not stated),-2%,-18%[57.5 µM],2%,-1%,-8%,7.1µM*
Cc1cc(/C=N/NC(N)=S)c(C)n1-c1ccc(Br)cc1,-18%,i,-2%,?,-1%,?
Cc1ccc(C(=O)C(C)OC(=O)C2CCN(c3ccc(C(F)(F)F)cn3)CC2)cc1C (configuration not stated),-1%,-27%,-2%,?,-11%,1%
CC(C)NC(=S)N/N=C1\CC2CC=CC12 (configuration not stated),nt,nt,nt,nt,nt,-22%
COC(=O)c1ccc(C2NC(C(=O)O)CS2)cc1 (configuration not stated),2%,30%[57.5 µM],-2%,25%,3%,0%
COc1ccc(CNC(=S)Nc2cc(C)ccc2C)cc1,-11%,-12%[57.5 µM],-4%,?,0%,?
Cc1cccc(CN(CC(=O)N/N=C/c2ccco2)S(=O)(=O)c2ccc(Cl)cc2)c1,-2%,-15%[57.5 µM],2%,?,1%,?
CCN(C(=O)C1CCCC1)C1CC1,nt,nt,nt,nt,nt,-13%
COc1ccc(C(C(=O)NC2CCCC2)N(C(=O)c2ccoc2C)c2ccccc2)cc1 (configuration not stated),-3%,-19%,-6%,?,8%,-10%
COc1cccc2[nH]c(C(=O)NCCCc3nnc4ccccn34)cc12,nt,nt,nt,nt,nt,22%
CCC1(C)Nc2ccccc2C(=O)N1O (configuration not stated),25%,-9%[57.5 µM],-5%,?,0%,0.63µM*
CCC(C)Oc1cc(-c2ccnc(Nc3cccc(Cl)c3)n2)ccn1 (configuration not stated),22%,i,-4%,11µM*,-10%,-21%
NC(=S)N/N=C\c1c2ccccc2cc2ccccc12,10%,-8%,-5%,?,6%,?
CCc1c(C)sc(NC(=O)c2cccc(F)c2)c1C#N,nt,nt,nt,nt,nt,5%
